Laboratory results published in the supplement of paper PMC6609913.
Counter-ions that a name gives are not always drawn. ± gives the standard deviation of the averaged measurements. Over roughly 1,300 compounds, “normalised cell viability” has its median near 1; the lowest 2% begin near 0.14. The sample holds the lowest values, similar compounds and a random draw of the others, so the mix is not that of the screen.

System: V-C8 (BRCA2-deficient hamster cells)
Test: normalised cell viability (fraction of plate median); higher = more viable cells (less toxic)
Details: 5 µM
Method in brief: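 BRCA2-deficient hamster V-C8 cells and BRCA2-restored V-C8 cells were plated in 96-well plates, and library drugs were added 24 h later at 5 μM in 100 μl medium. Exposure lasted 3 days in screen 1 and 6 days in screen 2, next to solvent-only wells. Viability was then read by resazurin assay, median-plate normalised and averaged across triplicate wells.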

With `CCSc1ccc2c(c1)N(CCCN1CCN(C)CC1)c1ccccc1S2` [Thiethylperazine dimalate] the normalised cell viability (treatment time: 3 days) was 0.932 ± 0.029 and the normalised cell viability (treatment time: 6 days) was 1.1 ± 0.35.

Compound `N=C(N)c1ccc(OCCCCCOc2ccc(C(=N)N)cc2)cc1` [Pentamidine isethionate] has a normalised cell viability (treatment time: 3 days) of 0.596 ± 0.07 and a normalised cell viability (treatment time: 6 days) of 0.597 ± 0.085.

`Cc1ncc([N+](=O)[O-])n1CCO` [Metronidazole] was tested, and the normalised cell viability (treatment time: 3 days) was 0.914 ± 0.088 and the normalised cell viability (treatment time: 6 days) was 1.04 ± 0.058.

Compound `N=C(N)NC(=N)NCCc1ccccc1` [Phenformin hydrochloride] has a normalised cell viability (treatment time: 3 days) of 0.955 ± 0.035 and a normalised cell viability (treatment time: 6 days) of 0.96 ± 0.052.

With `C[n+]1ccccc1/C=N/O` [Pralidoxime chloride] the normalised cell viability (treatment time: 3 days) was 1.03 ± 0.029 and the normalised cell viability (treatment time: 6 days) was 1.02 ± 0.06.

For `CN(C)CCN1C(=O)c2ccccc2N(C)c2ccccc21` [Dibenzepine hydrochloride], the normalised cell viability (treatment time: 3 days) was 0.191 ± 0.011 and the normalised cell viability (treatment time: 6 days) was 0.215 ± 0.0073.

`CCN(CC)CCN[C@@H](C(=O)OCCC(C)C)c1ccccc1` [Camylofine chlorhydrate] was tested, and the normalised cell viability (treatment time: 3 days) was 1.07 ± 0.065 and the normalised cell viability (treatment time: 6 days) was 0.978 ± 0.027.

`COC1=C(OC)C(=O)C(CCCCCCCCCCO)=C(C)C1=O` [Idebenone] was tested, and the normalised cell viability (treatment time: 3 days) was 0.648 ± 0.036 and the normalised cell viability (treatment time: 6 days) was 0.713 ± 0.04.

Compound `CCCCc1nc(Cl)c(CO)n1Cc1ccc(-c2ccccc2-c2nnn[nH]2)cc1` [Losartan] has a normalised cell viability (treatment time: 3 days) of 1.019 ± 0.0051 and a normalised cell viability (treatment time: 6 days) of 1.052 ± 0.0052.

In the case of `O=C1c2c(O)ccc(O)c2C(=O)c2c(NCCNCCO)ccc(NCCNCCO)c21` [Mitoxantrone dihydrochloride], the normalised cell viability (treatment time: 3 days) is reported as 0.143 ± 0.0017 and the normalised cell viability (treatment time: 6 days) is reported as 0.116 ± 0.011.

`COc1cccc(N(C)C(=S)Oc2ccc3c(c2)CCCC3)n1` [Liranaftate] gave a normalised cell viability (treatment time: 3 days) of 0.805 ± 0.038 and a normalised cell viability (treatment time: 6 days) of 0.74 ± 0.046.

In the case of `Cc1ccnc2c1NC(=O)c1cccnc1N2C1CC1` [Nevirapine], the normalised cell viability (treatment time: 3 days) is reported as 0.942 ± 0.023 and the normalised cell viability (treatment time: 6 days) is reported as 0.994 ± 0.039.

In the case of `CC(C)(C)NCC(O)COc1cccc2c1CC(O)C(O)C2` (stereo not drawn) [Nadolol], the normalised cell viability (treatment time: 3 days) is reported as 1.02 ± 0.073 and the normalised cell viability (treatment time: 6 days) is reported as 1.04 ± 0.035.

Work on `CC(C)NC[C@@H](O)COc1cccc2ccccc12` [(R)-Propranolol hydrochloride] yielded a normalised cell viability (treatment time: 3 days) of 0.914 ± 0.085 and a normalised cell viability (treatment time: 6 days) of 1.06 ± 0.085.

Work on `COc1ccc2[nH]cc(CCNC(C)=O)c2c1` [Melatonin] yielded a normalised cell viability (treatment time: 3 days) of 1.16 ± 0.068 and a normalised cell viability (treatment time: 6 days) of 1 ± 0.058.

Compound `C=C(NC(=O)C(=C)NC(=O)c1csc(C2=N[C@@H]3c4csc(n4)[C@H]4NC(=O)c5csc(n5)[C@H]([C@](C)(O)[C@@H](C)O)NC(=O)[C@H]5CSC(=N5)/C(=C/C)NC(=O)[C@H]([C@@H](C)O)NC(=O)c5csc(n5)[C@]3(CC2)NC(=O)[C@H](C)NC(=O)C(=C)NC(=O)[C@H](C)NC(=O)[C@H]([C@@H](C)CC)N[C@@H]2C=Cc3c([C@H](C)O)cc(nc3[C@H]2O)C(=O)O[C@@H]4C)n1)C(N)=O` [Thiostrepton] has a normalised cell viability (treatment time: 3 days) of 0.14 ± 0.011 and a normalised cell viability (treatment time: 6 days) of 0.126 ± 0.0091.

Work on `Cc1oncc1C(=O)Nc1ccc(C(F)(F)F)cc1` [Leflunomide] yielded a normalised cell viability (treatment time: 3 days) of 0.904 ± 0.065 and a normalised cell viability (treatment time: 6 days) of 0.959 ± 0.043.

`CC[C@]12CCCN3CCc4c(n(c5ccccc45)C(=O)C1)[C@@H]32` [Eburnamonine (-)] showed a normalised cell viability (treatment time: 3 days) of 0.362 ± 0.016 and a normalised cell viability (treatment time: 6 days) of 0.643 ± 0.11.

Work on `CN1CCCCC1CCN1c2ccccc2Sc2ccc([S+](C)[O-])cc21` (stereo not drawn) [Mesoridazine besylate] yielded a normalised cell viability (treatment time: 3 days) of 1.07 ± 0.07 and a normalised cell viability (treatment time: 6 days) of 1.07 ± 0.017.
